Bioassay records deposited in PubChem BioAssay by several laboratories.
MCL1-BIM inh: disrupts human MCL1 binding to BIM-BH3 peptide. Q07820. inhibition, % at 10.9 µM. GST-MCL1 / FITC-Bim-BH3 fluorescence polarization. 0.68% of 320,000 active;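 active = inhibition above the mean inhibition of all tested compounds plus 3 SD, set per campaign, cut at about 40% in these data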;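 also: 0% = DMSO wells and 100% = unlabeled Bim-BH3 peptide control; higher means more loss of mP so more displacement of Bim peptide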
14-3-3 Bad PPI: disrupts binding of bovine 14-3-3 zeta to phospho-Bad peptide; P63103; TR-FRET 14-3-3zeta/Dy647-pBad peptide displacement, 1 h; inhibition, % at 21.7 µM; 0.71% of 220,000 active;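 active = inhibition above about 70%, limit read from the data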;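 also: 0% = full 14-3-3 plus peptide FRET controls and 100% = background without 14-3-3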
Target sequence (P63103 whole entry, looked up): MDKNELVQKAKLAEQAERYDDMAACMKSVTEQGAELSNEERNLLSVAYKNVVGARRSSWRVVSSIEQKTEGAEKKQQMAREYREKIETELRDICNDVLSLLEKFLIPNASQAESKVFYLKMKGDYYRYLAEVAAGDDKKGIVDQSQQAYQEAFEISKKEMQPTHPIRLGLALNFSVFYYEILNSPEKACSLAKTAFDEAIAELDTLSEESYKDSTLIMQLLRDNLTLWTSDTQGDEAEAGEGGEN
Mcl-1 Bim block: human Bim-Mcl-1 interaction inhibition; inhibition, % at 10 µM; Bead-based flow cytometry, Bim peptide-Mcl-1 binding; Q07820; 0.1% of 190,000 active; in the data active = inhibition above about 40%;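 also: 0% = no compound tracer wells and 100% = peptide blocker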
Mcl1-Bid inh: disrupts binding of human Mcl-1 to Bid peptide; AID 1021; inhibition, % at 21.7 µM; TR-FRET Mcl-1/Bid-Dy647 peptide binding, 1536-well; 0.97% of 220,000 active;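 active = compounds that cut the binding signal by more than half at the single screening dose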;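 also: His-tagged Mcl-1 with europium anti-His antibody binding Bid BH3 peptide; 0% = Mcl-1 plus peptide wells and 100% = peptide-only wells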
Mcl1-Noxa inh: Mcl-1/Noxa interaction inhibition; 1.5% of 220,000 active; Q07820; TR-FRET Mcl-1/Noxa peptide binding, 2 h; inhibition, % at 21.7 µM; AID 1022;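 active = compounds that cut the protein-peptide binding signal by more than 50% relative to plate controls in a single-dose test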;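 also: His-tagged Mcl-1 with rhodamine Noxa BH3 peptide and terbium anti-His antibody; 0% = Mcl-1 plus Noxa peptide wells and 100% = peptide-only wells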
Bcl-xL conf: Bcl-xL (human) inhibition, MCL1 counter-screen confirmation. shares compounds with MCL1-BIM inh. GST-Bcl-xL / FITC-Bim BH3 peptide FP binding. inhibition, % at 10.9 µM. 54% of 1,700 active. AID 2166;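 active = inhibition above a cutoff equal to the mean inhibition of all tested compounds plus 3 SD, cut at about 30% in these data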;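 also: 0% = DMSO wells and 100% = unlabeled Bim BH3 control peptide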
Target sequence (Q07817 whole entry, looked up): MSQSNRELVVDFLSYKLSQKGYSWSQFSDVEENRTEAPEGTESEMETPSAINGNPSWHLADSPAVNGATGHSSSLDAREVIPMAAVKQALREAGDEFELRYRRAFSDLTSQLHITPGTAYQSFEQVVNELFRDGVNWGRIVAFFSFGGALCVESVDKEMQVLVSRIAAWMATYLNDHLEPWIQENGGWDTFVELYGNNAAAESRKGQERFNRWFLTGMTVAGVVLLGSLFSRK
MCL1 BIM confirm: confirmation of human MCL1 and BIM-BH3 interaction inhibitors | shares compounds with MCL1-BIM inh | GST-MCL1 / FITC-Bim-BH3 fluorescence polarization | inhibition, % at 10.9 µM | 61% of 1,700 active;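 active = inhibition above the average of all tested compounds plus 3 SD, cut at about 40% in these data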;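 also: 0% = DMSO wells and 100% = unlabeled Bim-BH3 control peptide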
Numbers without * were called inactive; [ ] = another dose, or the depositor's remark. An excerpt weighted towards active compounds, which were near 2.5% of everything screened.

What do the screens show for `CCOCCCn1c(=O)c2ccccc2n2c(=S)[nH]nc12`?
MCL1-BIM inh: -35

Results for COC(=O)C1=C(CSc2nc3c(cc2C#N)CN(C)CC3)OC(N)=C(C#N)C1c1ccccc1F (configuration not stated) ?
MCL1-BIM inh: 100*; 14-3-3 Bad PPI: -8; Mcl-1 Bim block: -5; Mcl1-Bid inh: -23; Mcl1-Noxa inh: 34; Bcl-xL conf: 23; MCL1 BIM confirm: 21

How did CCCCOc1ccc(C2=NNC(=O)CC2)cc1 do in these assays?
MCL1-BIM inh: -4; 14-3-3 Bad PPI: -16; Mcl-1 Bim block: -2; Mcl1-Bid inh: -7; Mcl1-Noxa inh: 14

Results for CC1=CC2=C(OC1N(C)C)c1cccc3cccc(c13)C2=O (configuration not stated) ?
MCL1-BIM inh: 143*; 14-3-3 Bad PPI: -13; Mcl-1 Bim block: 4; Mcl1-Bid inh: -5; Mcl1-Noxa inh: 13; Bcl-xL conf: 36*; MCL1 BIM confirm: 39

Results for COc1cc(C(=O)O)nc2ccccc12 ?
MCL1-BIM inh: 7; 14-3-3 Bad PPI: 46; Mcl-1 Bim block: 0; Mcl1-Bid inh: 50; Mcl1-Noxa inh: 29

What do the screens show for `CCN(CC(=O)Nc1c(F)cccc1F)C(=O)/C=C/c1ccc2ccccc2n1`?
MCL1-BIM inh: 86*; Bcl-xL conf: 21; MCL1 BIM confirm: 90*

Results for COc1ccc(C(CC(=O)N2CCCC2)c2c(OC)cc(OC)c3c(-c4ccccc4)cc(=O)oc23)cc1 (configuration not stated) ?
MCL1-BIM inh: 43*; 14-3-3 Bad PPI: 40; Mcl1-Bid inh: -111; Mcl1-Noxa inh: 87*; Bcl-xL conf: 8; MCL1 BIM confirm: 34

How did Cc1ccc(-n2cnc3sc(C)c(C)c3c2=O)cc1 do in these assays?
MCL1-BIM inh: 2; 14-3-3 Bad PPI: -1; Mcl-1 Bim block: -2; Mcl1-Bid inh: -15; Mcl1-Noxa inh: 16

Results for COc1cc(/C=N/NC(=O)c2cc(-c3ccccc3Cl)nc3ccccc23)cc(OC)c1O ?
MCL1-BIM inh: 3

How did O=C(NN1C(=O)/C(=C/C=C/c2ccco2)SC1=S)c1ccncc1 do in these assays?
MCL1-BIM inh: 80*; 14-3-3 Bad PPI: 71*; Mcl1-Bid inh: 26; Mcl1-Noxa inh: 99*; Bcl-xL conf: 30*; MCL1 BIM confirm: 45*

How did O=C1c2ccncc2C(=O)N1Cc1cccc(Cl)c1 do in these assays?
MCL1-BIM inh: -2; 14-3-3 Bad PPI: -4; Mcl-1 Bim block: 0; Mcl1-Bid inh: 3; Mcl1-Noxa inh: 19

What do the screens show for `CC1(C)CC(=O)C=C(NNC(=O)c2cccnc2)C1`?
MCL1-BIM inh: 17; 14-3-3 Bad PPI: -5; Mcl1-Bid inh: -36; Mcl1-Noxa inh: -13

Results for COc1ccc(NC(=O)CCCC2CCCCC2)cc1S(=O)(=O)N1CCCCC1 ?
MCL1-BIM inh: 4; 14-3-3 Bad PPI: -6; Mcl-1 Bim block: 0; Mcl1-Bid inh: -16; Mcl1-Noxa inh: -1

Results for Cc1ccc(C)c(NC(=O)C(Sc2ncnc3ccccc23)c2ccccc2)c1 (configuration not stated) ?
MCL1-BIM inh: -2; 14-3-3 Bad PPI: -2; Mcl-1 Bim block: -2; Mcl1-Bid inh: -38; Mcl1-Noxa inh: -24

What do the screens show for `O=C(CN1CCCCCC1)Nc1ccccc1OC(F)F`?
MCL1-BIM inh: -3

Results for CCN(CC)c1ccc(/C=C/C(=O)C2C(=O)C=C(C)OC2=O)cc1 (configuration not stated) ?
MCL1-BIM inh: 79*; 14-3-3 Bad PPI: -13; Mcl1-Bid inh: -46; Mcl1-Noxa inh: 25; Bcl-xL conf: 79*; MCL1 BIM confirm: 125*

What do the screens show for `COc1ccc2c(c1)CCN1C2CCN2C(=O)CCC21` (configuration not stated)?
MCL1-BIM inh: 56*; 14-3-3 Bad PPI: -2; Mcl1-Bid inh: -10; Mcl1-Noxa inh: 4; Bcl-xL conf: 19; MCL1 BIM confirm: 16

How did Nc1ncc(N=Nc2cc(C(=O)O)ccc2Cl)s1 do in these assays?
MCL1-BIM inh: 45*; 14-3-3 Bad PPI: 45; Mcl1-Bid inh: -65; Mcl1-Noxa inh: 67*; Bcl-xL conf: 36*; MCL1 BIM confirm: 82*

How did N#Cc1ccc(N2CCc3ccccc3C2)c([N+](=O)[O-])c1 do in these assays?
MCL1-BIM inh: 8; 14-3-3 Bad PPI: 0; Mcl-1 Bim block: -2; Mcl1-Bid inh: -46; Mcl1-Noxa inh: 19

What do the screens show for `C=CCN1CCN(C(=O)c2ccc(-c3ccccc3)cc2)CC1`?
MCL1-BIM inh: 17

What do the screens show for `CCOC(=O)c1cc2c(=O)n3ccccc3nc2n(Cc2ccco2)c1=NC(=O)c1ccc(OC)cc1OC`?
MCL1-BIM inh: 52*; 14-3-3 Bad PPI: -9; Mcl-1 Bim block: 0; Mcl1-Bid inh: -26; Mcl1-Noxa inh: 6; Bcl-xL conf: 11; MCL1 BIM confirm: 12

Results for O=C1NC(=Nc2ccc(Cl)cc2)/C(=C/c2ccco2)S1 ?
MCL1-BIM inh: 90*; 14-3-3 Bad PPI: 81*[fluorescence artefact?]; Mcl-1 Bim block: 4; Mcl1-Bid inh: 57*; Mcl1-Noxa inh: 66*; Bcl-xL conf: 38*; MCL1 BIM confirm: 75*

Results for [O-]/C(=C(\C(=S)Nc1cccc2ccccc12)[n+]1cccc(CO)c1)c1ccc(Cl)s1 ?
14-3-3 Bad PPI: -16; Mcl-1 Bim block: 0; Mcl1-Bid inh: -24; Mcl1-Noxa inh: 23

How did COC(=O)C1=COC(C)C2CN3CCc4c([nH]c5cc(OC)c(OC)cc45)C3CC12 (configuration not stated) do in these assays?
MCL1-BIM inh: 96*; 14-3-3 Bad PPI: -6; Mcl1-Bid inh: -112; Mcl1-Noxa inh: -14; Bcl-xL conf: 94*; MCL1 BIM confirm: 113*

What do the screens show for `O=C(CN1C(=O)/C(=C/c2ccco2)SC1=S)Nc1ccc(O)c(C(=O)O)c1`?
MCL1-BIM inh: 58*; Bcl-xL conf: 23; MCL1 BIM confirm: 47*

How did Cc1ccc(/C=C/C(=O)Nc2cccc3cccnc23)o1 do in these assays?
MCL1-BIM inh: 84*; 14-3-3 Bad PPI: -5; Mcl-1 Bim block: 1; Mcl1-Bid inh: -7; Mcl1-Noxa inh: 21; Bcl-xL conf: 32*; MCL1 BIM confirm: 40*

How did Cc1ccc(S(=O)(=O)c2cc3c(=O)n4ccccc4nc3n(Cc3ccco3)c2=N)cc1 do in these assays?
MCL1-BIM inh: 58*; 14-3-3 Bad PPI: 8; Mcl-1 Bim block: 1; Mcl1-Bid inh: 26; Mcl1-Noxa inh: 72*; Bcl-xL conf: 25; MCL1 BIM confirm: 20

How did CCc1nc2oc3cc(OC)ccc3c(=O)c2c(=O)n1-c1ccccc1 do in these assays?
MCL1-BIM inh: 0; 14-3-3 Bad PPI: 10; Mcl-1 Bim block: -6; Mcl1-Bid inh: 23; Mcl1-Noxa inh: -11

How did Cc1[nH]c2ccc(F)cc2c1CCN(Cc1ccncc1)C(=S)Nc1ccc(F)cc1 do in these assays?
MCL1-BIM inh: 10; 14-3-3 Bad PPI: -15; Mcl-1 Bim block: -3; Mcl1-Bid inh: -38; Mcl1-Noxa inh: -1

Results for CC(=C\c1ccco1)/C=C1/SC(=S)N(CC(=O)O)C1=O ?
MCL1-BIM inh: 6; 14-3-3 Bad PPI: 1; Mcl1-Bid inh: -47; Mcl1-Noxa inh: 28
